MmCpn inh = blocks the Methanococcus maripaludis chaperonin Mm-Cpn; purified Mm-Cpn ATPase, ADP Transcreener TR-FRET; Potency, µM (doses to about 76.9 µM), without a hit: at the highest dose activity, negative = inhibition, most hits filed as inhibitors; 0.031% of 330,000 active; AID 504842; further: on the % scale 0 is the no-effect control and ±100 the full control effect; nearly all actives have a fitted effect of over 80% in size
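ATPase turnover read by TR-FRET ADP competition (Eu cryptate antibody/ADP-d2, 665/590 nm): 10uM ATP final, 25nM Mm-CPN final, 30 min 37degC after 10-min compound preincubation, pH 7.4 Tris/KCl/MgCl2/DTT buffer.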
Abeta rescue = A-beta toxicity reversal in yeast | Potency, µM (series often up to 46.1 µM), most hits filed as activators | yeast expressing A-beta42, growth rescue, OD600, 48 h; response scale: 0% DMSO, 100% iron-clioquinol control | 0.063% of 410,000 active; further: nearly all actives have a fitted effect of over 55% in size
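Growth rescue measured by 600 nm absorbance after 48 h yeast culture at 30 C with compound. Values normalized between DMSO and an equimolar ferric chloride plus clioquinol control.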
FUS yeast rescue = FUS proteinopathy suppression in yeast; Potency, µM (series often up to 76.6 µM), hits mostly activators; 0.24% of 390,000 active; AID 1347120; S. cerevisiae FUS-expressing, growth rescue, OD600, 24 h;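 further: plate controls were DMSO vehicle for no effect and reference control for full effect; nearly all actives have a fitted effect of over 55% in size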
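Galactose (2%) drives FUS expression in yeast precultured in raffinose; seeding density OD 0.005. Test compounds incubated 24hr at 30C and 99% humidity before absorbance at 600 nm was measured.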
aSyn yeast inh = inhibitors of alpha-synuclein toxicity in yeast | 0.14% of 370,000 active | Yeast expressing alpha-synuclein, growth rescue, BacTiter-Glo, 24 h | AID 652106 | Potency, µM (titrated, usually from 46.1 µM), without a hit: at the highest dose growth rescue (activation), hits mostly activators; further: % of control where 0% means no effect; nearly all actives have a fitted effect of over 65% in size
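Readout is rescue of growth in alpha-synuclein-expressing yeast, so inhibitors of toxicity appear as activators. Growth after 24 hr at 30 deg C in galactose medium is quantified by luminescence.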
TDP-43 yeast inh = TDP-43 toxicity inhibition in yeast. 1.8% of 410,000 active. TDP-43 expressing yeast growth rescue, BacTiter-Glo, 24 h. Potency, µM (highest dose often 46.1 µM), for the others: top-dose growth rescue (activation), hits mostly activators; further: % of control where 0% means no effect; nearly all actives have a fitted effect of over 50% in size
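Yeast expressing TDP-43 (pregrown in raffinose, seeded at OD600=0.02 in galactose medium) exposed to compounds 24 hr at 30 deg C. Growth read by BacTiter-Glo luminescence; rescue of toxicity appears as increased signal.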
ClpP mod = qHTS Assay for Activators of ClpP; AID 651965, 2013; 1.9% of 340,000 active; Potency, µM (doses to about 57.5 µM), for the others: at the top dose activity change, negative = active; purified B. subtilis ClpP, FRET peptide cleavage, 20 min; ATP-dependent Clp protease proteolytic subunit (Bacillus subtilis (strain 168)), P80244; active means well fitted falling curve with a large enough effect; inconclusive means small, poorly fitted or top-dose-only effect; inactive means no such curve, though single readings can be large or run the other way; further: the source files actives as falling curves though it sought activators and does not explain the sign; nearly all actives have a fitted effect of over 65% in size
Target sequence (P80244 whole entry, looked up): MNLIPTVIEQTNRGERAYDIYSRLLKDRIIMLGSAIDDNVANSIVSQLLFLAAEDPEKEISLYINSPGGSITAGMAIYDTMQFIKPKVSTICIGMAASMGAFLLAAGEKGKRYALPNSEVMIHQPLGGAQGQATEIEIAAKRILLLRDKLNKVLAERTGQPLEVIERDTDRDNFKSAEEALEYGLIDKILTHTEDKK
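FRET quenching reversal measured ClpP activation: 10 microg/mL B. subtilis ClpP at pH 8 with the FRET-FV decapeptide, read at 430 nm after 320 nm excitation. The 20-min minus 0-min signal was scaled between DMSO/no-enzyme wells and ADEP (5.8 microM final).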
* hit, by the source's call; i = inactive; ? = inconclusive; / = no result given; [ ] = dose if it differs, or a comment. Compounds with a hit are over-represented: about 3.6% of the library has one in this group of screens. Unless noted, the call rests on the fitted dose curve; in most records, active means well fitted curve in the direction sought with a large enough effect; inconclusive means small, poorly fitted or top-dose-only effect, or another doubt; inactive means no such curve, though single readings can be large; an effect the other way counts as inactive or inconclusive. Potency means the concentration at half of the fitted maximal effect.

SMILES	MmCpn inh	Abeta rescue	FUS yeast rescue	aSyn yeast inh	TDP-43 yeast inh	ClpP mod
COCCN(Cc1ccc(C)c(Br)c1)S(=O)(=O)c1ccc2[nH]c(=O)ccc2c1	/	i	i	1%	26%	-7%
Cc1nc(NC(=O)/C=C/c2ccccc2)n[nH]1	-1%	i	i	?	22µM*	/
COc1ccc(C(=O)NCCc2csc(-c3ccc(Cl)cc3)n2)c(OC)c1	/	i	?	/	20µM*	-19%
COc1ccc(-c2nc3cc(NC(=O)Cc4ccc(OC)c(OC)c4)ccc3o2)cc1	-1%	i	?	0%	-3%	14µM*
Cn1nc(C(C)(C)C)cc1NC(=O)C1(C)CCN1C(=O)C1(c2ccccc2)CCCC1 (centres undefined)	/	i	i	14%	35µM*	0%
COc1ccc(Br)cc1/C=C/C(=O)Nc1ccc2ccccc2c1	-13%	i	i	-11%	7%	-7%
COc1ccc(-c2cc(-c3cccs3)nc(OC)c2C#N)cc1OC	-1%	i	/	0%	13%	32µM*
COCc1c(C(=O)NCC2COc3ccccc3O2)oc2ccccc12 (centres undefined)	1%	i	i	1%	32µM*	2%
Cc1ccc2nc(SC(C)C(=O)NC3CCCc4ccccc43)[nH]c2c1 (centres undefined)	2%	i	/	2%	26%	25µM*
CC(C)C1N=C2c3ccccc3N=C(SCC#N)N2C1=O (centres undefined)	0%	i	i	-6%	-1%	13µM*
O=[N+]([O-])c1nn(-c2ccc3c(c2)OCCO3)n(O)c1=NC1CCCCC1	3%	i	i	14%	7.9µM*	0%
Cc1oc2cc3oc(=O)c(CCC(=O)NCCc4ccccc4F)c(C)c3cc2c1C	/	i	i	/	-19%	-21%
COc1ccccc1-c1nnc(C2CCN(C(=O)c3cccc(Cl)c3)CC2)o1	/	i	i	/	20µM*	-9%
CS(=O)(=O)c1nc2ccccc2n1Cc1ccccc1	-1%	i	i	6%	14%	-2%
O=C(Nc1ccon1)c1cc2c(s1)CCCCCC2	-6%	i	i	1%	13µM*	-2%
CCOc1ccc(N2CC(C(=O)N3CCN(c4ccccn4)CC3)CC2=O)cc1 (centres undefined)	2%	i	i	-1%	-9%	20µM*
CO[C@H]1CC[C@@]2(C)[C@@H](CC[C@@H]3[C@@H]2CC[C@@]2(C)[C@H]3C[C@H](C(=O)O)O[C@]23CCCO3)C1	1%	i	i	22%	16µM*	-2%
COc1ccc(C2=NOC(Cn3nc(C(=O)NCc4cccs4)cc3-c3ccccc3)C2)cc1 (centres undefined)	0%	i	i	1%	?	-4%
COc1ccc([N+](=O)[O-])cc1NC(=O)C(C)OC(=O)CC1CCCC1 (centres undefined)	-1%	i	?	-10%[1.84 µM]	20µM*	0%
O=C(Nc1ccccc1)c1nc2ccccc2s1	2%	i	i	-3%	-5%[0.397 µM]	/
COc1cc(OC)c(/C=C/c2cc(/C=C/c3c(OC)cc(OC)cc3OC)[n+](C)c3ccccc23)c(OC)c1	/	/	/	-39%	/	-12%
Cc1cccc(CNC(=O)CN2C(=O)CSc3c2c(C)nn3-c2ccccc2)c1	/	i	i	/	22%	1%
O=C(CSc1ccc(-c2nc3ccccc3[nH]2)cn1)Nc1ccc2c(c1)OCCO2	-17%	i	i	-3%	-1%	25µM*
CCc1ccccc1NC(=S)NCCSc1ccc(Cl)cc1	3%	i	i	-8%	13µM*	/
O=C(CC1C(=O)OCCN1Cc1ccccc1)Nc1cccc(Cl)c1 (centres undefined)	/	i	i	/	18µM*	-2%
SMILES	MmCpn inh	Abeta rescue	FUS yeast rescue	aSyn yeast inh	TDP-43 yeast inh	ClpP mod
Cc1ccc(C)c(S(=O)(=O)NCCc2csc(-c3ccc(Cl)cc3)n2)c1	/	i	i	/	22µM*	?
CCOc1ccc(-c2cn(-c3ccc(OC)cc3)c(SCC(=O)Nc3ccccc3Cl)n2)cc1	/	i	i	/	9%[9.22 µM]	-6%
COc1ccccc1C(=O)Nc1ccc2nc(SCC(=O)N(C)c3ccccc3)sc2c1	/	i	i	/	21%	4%
CCOc1cc2[nH]c(=O)n(CCCCC(=O)NCc3ccco3)c(=O)c2cc1OCC	0%	i	i	2%	11%	35µM*
CC(C)(C)c1cc(NC(=O)COC(=O)c2ccccc2O)n(-c2ccccc2)n1	/	i	i	5%	29%	3%
Cc1nc(Nc2ccccc2)sc1-c1ccccc1	-6%	i	/	-7%	20µM*	-9%
Cc1c(C(=O)NCCSCc2c(F)cccc2Cl)cnn1-c1ccc(Cl)cc1	-1%	i	i	-1%	20µM*	/
CCCCN(C)CCNC(=O)c1nn(-c2ccc(OC)c(Cl)c2)c(=O)c2c1c1ccccc1n2C	/	i	i	/	-1%	-7%
Cc1cccc(NC(=O)CC2C(=O)OCCN2Cc2ccccc2)c1 (centres undefined)	/	i	i	/	14µM*	1%
Cc1cc(Nc2ccc(C)c(C)c2)n2cnnc2n1	/	i	i	/	?	0%
O=[N+]([O-])c1cc(S(=O)(=O)N2CCCC2)ccc1N/N=C1/CCCc2ccccc21	3%	i	i	2%	17%	16µM*
Cn1c(C(=O)NCC2CCCO2)cc2c(=O)[nH]c3ccccc3c21 (centres undefined)	0%	i	i	1%	4%	22µM*
CC1(C)Cc2cccc(C(=O)Nc3ccc(F)cc3F)c2O1	1%	i	i	-12%	20µM*	-4%
Cc1nc2nc(NC(=O)c3ccc(Cl)cc3)[nH]n2c(=O)c1Cc1ccccc1	/	i	i	/	0%	1%
c1ccc2c(c1)CCN(c1ncnc3nc[nH]c13)C2	-1%	i	i	1%	-16%	0%
CCN1CCN(C(=O)Cn2c(-c3cccs3)cc3cc(Cl)ccc32)CC1	/	i	i	/	6%	32µM*
O=C(Nc1ccccc1)N(Cc1cccs1)c1ccc(Cl)cc1	/	i	i	/	0%	2%
Cc1ccc(S(=O)(=O)NNC(=S)Nc2ccc(Cl)cc2)cc1	3%	i	i	1%	23%	28µM*
O=C(COc1ccc(F)cc1Cl)Nc1cccc(S(=O)(=O)N2CCCC2)c1	-1%	i	i	-2%	35µM*	0%
CC1CCN(S(=O)(=O)c2ccc3c(c2)N(CC(=O)O)C(=O)CO3)CC1	/	i	i	/	8%	0%

Screens deposited in PubChem BioAssay by National Center for Advancing Translational Sciences (NCATS).
